# According to PubChem BioAssay AID602358 (National Center for Advancing Translational Sciences (NCATS), 2012):
# Results filed as inconclusive are left out. Values without a mark were called inactive. The source made the active and inactive calls. Calls follow the shape of the dose curve; as a rule, active = well fitted inhibition curve with a large enough effect; inconclusive = small, poorly fitted or top-dose-only effect; inactive = flat fitted curve, though single readings scatter.
# Target: Luciferin 4-monooxygenase (Photinus pyralis) (UniProt P08659)
# Sequence (P08659 whole entry, looked up): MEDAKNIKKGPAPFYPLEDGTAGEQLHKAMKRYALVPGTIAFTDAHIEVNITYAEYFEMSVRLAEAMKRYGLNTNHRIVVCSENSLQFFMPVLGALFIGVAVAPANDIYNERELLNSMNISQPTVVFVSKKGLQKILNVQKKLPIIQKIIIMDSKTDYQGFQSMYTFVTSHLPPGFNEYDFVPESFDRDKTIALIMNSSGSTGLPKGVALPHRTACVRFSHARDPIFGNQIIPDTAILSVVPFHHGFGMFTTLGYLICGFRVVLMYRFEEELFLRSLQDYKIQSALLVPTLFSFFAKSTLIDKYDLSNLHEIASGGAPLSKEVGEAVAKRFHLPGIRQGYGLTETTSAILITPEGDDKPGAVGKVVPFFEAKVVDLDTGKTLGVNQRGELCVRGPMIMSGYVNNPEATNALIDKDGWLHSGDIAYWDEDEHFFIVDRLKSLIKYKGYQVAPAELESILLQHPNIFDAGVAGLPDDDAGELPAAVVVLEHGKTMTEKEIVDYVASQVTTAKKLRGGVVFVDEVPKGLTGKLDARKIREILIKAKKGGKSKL
# Assay: FLuc inhibitory activity for the follow-up compounds in a biochemical assay with Km concentrations of substrate and 500microM CoASH
# Details: purified FLuc, Km substrates + 500 uM CoASH, luminescence; series mostly up to 57.5 µM; activity change, negative = inhibition: at the top concentration
# From the text: NCGC Assay Overview: Firefly (Photinus pyralis) luciferase is one of the most commonly used transcriptional reporters. It is considered one of the more dynamically responsive reporters - that is, responsive to changes in reporter transcription - as it requires no post-translational modifications and is enzymatically active directly after protein synthesis (Wood, 1998). With no endogenous expression in mammalian cells and without the requirement of external excitation, it offers very little background signal, thus generally providing excellent signal to background for most assays. Previous profiling work to determine the prevalence of compounds that affect FLuc enzymatic activity (PubChem AID 411) identified that ~3% of the MLSMR library (then at ~72K) inhibited FLuc. […] Of the compounds identified in this profile that inhibited FLuc, 151 compounds were selected for further analysis, in an effort to better understand their mode of inhibiting FLuc. The assay described here was to determine the activity of the compounds in an FLuc assay that contained KM concentrations of substrates and 500uM CoASH.
# NCGC Assay Protocol Summary: Reagents: 50mM Tris acetate, pH 7.5; 10mM Mg acetate; 10uM D-luciferin (Sigma #L9504); 10uM ATP; 0.01% Tween-20; 0.05% BSA; 10nM P. pyralis luciferase (Sigma #L9506); 500 uM CoASH Control compounds used were two known firefly luciferase inhibitors (3-(5-(3-chlorophenyl)-1,2,4-oxadiazol-3-yl)benzoic acid and 5-(2-fluorophenyl)-3-phenyl-1,2,4-oxadiazole), and DMSO. Three microliters containing firefly luciferase substrates in buffer (final concentrations: 50mM Tris acetate, pH 7.5, 10mM Mg acetate, 0.01% Tween-20, 0.05% BSA, 10uM D-luciferin, 10uM ATP, and 500 uM CoASH) are dispensed into each well of a Greiner white, solid-bottom 1536-well format plate using a flying reagent dispenser (FRD). These assay plates were then treated with 23nL of compound or DMSO using a Kalypsys pin tool, which allows for delivery of a 12-point intraplate titration of each compound to the assay plate (quantitative HTS), with a final compound concentrations ranging from approximately ~60uM to 0.3nM. One microliter of firefly luciferase in 500mM Tris-acetate buffer was then delivered by FRD to each well for a final enzyme concentration of 10nM. Luciferase activity was then measured using a ViewLux CCD imager (PerkinElmer), with an average exposure time of 2-30 seconds (2X binning, medium/high gain).
Structure (SMILES),Potency,"activity change, negative = inhibition"
Cn1c(N/N=C/c2cc3ccccc3nc2Cl)nc2ccccc21,0.0231 µM (active),–
Cc1ccc(C(=O)Nc2cccc(C(=O)O)c2)cc1S(=O)(=O)N1CCCCC1,3.66 µM (active),–
O=C(Nc1cccc(-c2nc3ccccc3s2)c1)C1=COCCO1,7.3 µM (active),–
COc1ccccc1C(=O)Nc1ccc(C(=O)Nc2ccccc2C(=O)O)cc1,20.6 µM (active),–
COc1ccc(C(=O)Nc2nc3ccc(OC)cc3s2)cc1,0.58 µM (active),–
O=C(Nc1ccccc1C(=O)O)c1cccc(NC(=O)c2ccc(Br)o2)c1,10.3 µM (active),–
Cc1ccc2nc(-c3ccc(NC(=O)CN4CCN(C(=O)c5ccco5)CC4)cc3)sc2c1,3.66 µM (active),–
Cc1ccc(C(=O)Nc2ccc(C(=O)O)cc2)cc1S(=O)(=O)NCc1ccccc1,–,-14.4%
COc1ccc2nc(NC(=O)c3ccccc3C(=O)O)sc2c1,6.51 µM (active),–
O=C(Nc1ccccc1-c1nc2ccccc2s1)c1ccc(Br)o1,–,-3.85%
Nc1ccc(-c2nc3cc(N)ccc3s2)cc1,0.259 µM (active),–
Cc1c(C)c2ccc(OCC(=O)Nc3ccccn3)c(C)c2oc1=O,0.0041 µM (active),–
Oc1ccc(-c2nc3ccccc3s2)c(O)c1,1.83 µM (active),–
c1ccc2sc(-c3ccc4c(c3)OCO4)nc2c1,0.103 µM (active),–
CCOc1c(Cl)cc(C(=O)Nc2ccccc2C(=O)O)cc1Cl,11.6 µM (active),–
Cc1ccc(C(=O)Nc2ccccc2C(=O)O)cc1S(=O)(=O)N1CCCCCC1,0.919 µM (active),–
Cc1c(NS(C)(=O)=O)cccc1-c1nc2ccccc2s1,3.66 µM (active),–
COc1ccc2nc(NC(=O)CCc3nc(-c4ccccc4F)no3)sc2c1,–,-17.4%
O=C(Nc1ccccc1C(=O)O)c1ccccc1,23.1 µM (active),–
Cc1c(NC(=O)c2cccs2)cccc1-c1nc2ccccc2s1,3.26 µM (active),–

Structure (SMILES),Potency,"activity change, negative = inhibition"
COc1cccc(-c2nc3ccccc3s2)c1,0.517 µM (active),–
O=C(Nc1c(Cl)cc(Cl)cc1-c1nc2ccccc2s1)c1ccc(Br)o1,–,-5.98%
O=C(O)c1ccc(NC(=O)c2cc(S(=O)(=O)N3CCCCC3)c(Cl)cc2Cl)cc1,–,-8.29%
O=C(Cc1ccc(Cl)cc1)Nc1cccc(C(=O)Nc2ccccc2C(=O)O)c1,25.9 µM (active),–
Nc1ccc(-c2nc3ccc(C(=O)O)cc3s2)cc1,0.146 µM (active),–
O=C(O)c1cccc(NC(=O)c2cccc(S(=O)(=O)Nc3cccc(F)c3)c2)c1,–,-7.88%
CCOc1ccc(C(=O)Nc2cccc(C(=O)O)c2)cc1Cl,0.919 µM (active),–
COc1ccc2nc(NC(=O)c3ccc([N+](=O)[O-])o3)sc2c1,1.16 µM (active),–
O=C(Nc1ccccc1C(=O)O)c1ccc(NC(=O)C2CCCCC2)cc1,5.17 µM (active),–
Nc1ccc2nc(-c3ccccc3)sc2c1,0.058 µM (active),–
O=C(O)c1ccccc1NC(=O)c1ccccc1Nc1ccccc1,9.19 µM (active),–
Cc1cccc(C(=O)Nc2ccc(-c3nc4ccccc4s3)cc2Cl)c1,18.3 µM (active),–
COc1cc(OC)cc(-c2nc3ccccc3s2)c1,3.66 µM (active),–
Nc1ccc(-c2nc3ccc(N)cc3s2)cc1,0.116 µM (active),–
Cc1cccc(C(=O)Nc2ccccc2C(=O)Nc2ccc(C(=O)O)cc2)c1,5.8 µM (active),–
Cc1ccc(C(=O)Nc2cccc(C(=O)O)c2)cc1S(=O)(=O)N1CCOCC1,20.6 µM (active),–
NC(=O)Cc1ccc2sc(-c3ccccc3)nc2c1,1.63 µM (active),–
COc1ccc(-c2nc3ccccc3s2)cc1O,0.0326 µM (active),–
CCOc1ccc2nc(NC(=O)c3ccoc3C)sc2c1,0.183 µM (active),–
COc1cc(OC)cc(C(=O)Nc2ccccc2-c2nc3ccccc3s2)c1,–,-5.72%
